Consider 40 sequences from the supplement of paper PMC6555819.

The test system of the assay is VDR:RXRa (NR concentration 270 nM, RXRa partner concentration 90 nM). Kind of assay: PBM binding z-score (relative to random genomic background probes); higher = stronger binding; sequences stand for … in GC…GCGATTGACAGCGTAGAATGAAGG
On the procedure: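 Protein-binding microarray (Agilent 4x180K custom design, double-stranded 60-nt probes: 5' GC cap, 34-nt variable region, 24-nt constant primer region; full probe sequence given). Purified or IVT nuclear receptor:RXRα heterodimers (3:1 NR:RXRα, mostly 270:90 nM) or homodimers were incubated for 1 h in PBS with 2% milk and no ligand, then detected with Alexa488 antibodies. Fluorescence from o1-orientation probes (~5 replicates averaged) was converted to z-scores against 500 random hg19 background probes. Variable regions are seed direct-repeat (DR0–DR5) sites, all their single-nucleotide variants and half-site ablations.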
GCTATTAGTTGAAAGGCCAACCGAATGATTCTCG registered a PBM binding z-score of -0.0343.
Take CAAACTAGGACAAGGTCAAAGTCGGTTTGTGCCA: the PBM binding z-score worked out at 4.36.
In turn, AGTATGAGGTTAAGATCAGGGAAACAGAATACAT yielded a PBM binding z-score of 1.18.
The value for CGACCTAGGTCAAGGACAGTGAATCTCCGCACGC was 1.96; that for TCGAGTCGGTTACCAATGGGGCATTCAGCTTTCT was -0.384; that for GCTAGCAGGCCATTTGGGTCACTCAATGACGGGC was 0.933.
In turn, CCTAGCAGGCCAATCTGCGTCACTCAAGGCTTGA had a PBM binding z-score of -0.714.
Consider TCTTGTAGTTCAGCAGGTTAAGAAAGCTGGCCAA, for which the PBM binding z-score turned out to be 1.78.
With CCTGACAGGTGAGAAGGTAACTCAGCCTCGATTA, the PBM binding z-score was -0.0801.
In turn, GCTTGTGGATCAAGGTTAAGAAAGACTAAGCTAA returned a PBM binding z-score of 0.111.
On to ATACCAAGGTGATCGTTAGGTCGTTGATACTAAC, for which the PBM binding z-score came to 0.566.
Regarding TCATATTGGTAAATGCTAGGTGAAAGTCCGATCT, the PBM binding z-score came out at 0.687.
Consider AGAATGAGGTTACCAAAGATCAGGGATACGCTTG, for which the PBM binding z-score was 1.39.
As for AGAATGACGTTACCAAAGATCAGGGAAACGCTTG, the PBM binding z-score is -0.434.
GATACAGGGTCAAGGCCAGAGGACGCGTATTGAT came in with a PBM binding z-score of 4.11.
With TCGAGTAGGTTAGTCGGCGCATTCAGCCAACATA the figure was -0.0837; with CCGACTGGGGCAAGGTTAGCATAACGCACAGCCA, -0.429; with CGTCCAAGGCCATAGGAGGTCAGTGAAGACAGAT, 2.71.
The sequence CCATACAGGTGAGAAGGTAACTCAGCCTCGATTA came in with a PBM binding z-score of 0.121.
In turn, GGAACGAGGGCAAAGTTTATAGCATCTGTCGACG came in with a PBM binding z-score of 1.92.
Consider CAGCCTAGGTCAGGGCCAGTATGGGAGGAACGTT, for which the PBM binding z-score is -0.0336.
Consider CATGCAGGGTCAGCTAGGCCAGAGTAGGGACGGC, for which the PBM binding z-score came out at 3.97.
For AGAATGAGGTTACCAAAGATCAGGGAGACGCTTG, the PBM binding z-score was 1.51.
TCTATTAGTTGCAGGGCAACCGACGAGTCCGTTT: the PBM binding z-score was found to be 0.743.
With TCTGCGAGGTCAACGATGGTCAGCTAATCTGCTA, the PBM binding z-score is 5.38.
With CGTCCAAGGTCAAAGGAGGTCAGTGAAGACAGAT the figure was 6.53; with TCTAGTTGGTCAACGGTCACACACTCGAAATGCG, 0.848; with TCTTGTAGATCAAGAAGGTTAAGAAAGCCTGAGT, 1.16.
Consider GCTCGGAGCACAAGGTCAGAGCTTTGTCCGTAGA, for which the PBM binding z-score was 1.2.
CCAGACAGGTGAAAGGTAACTCTGTCTGGTACGC: the PBM binding z-score was 0.668.
Consider GCTTCTAGGTCAACTGATGGTCAGCTAAAGCTCG, for which the PBM binding z-score came to 2.06.
As to CCTACTGGGCCATTCAGAGGTCCTTGATCATATG, the PBM binding z-score was -0.591.
Sequence TCCTATAGGTAAACAGGTGAAAGTCCGTAAGTTA had a PBM binding z-score of 0.775.
In the case of TCTGCTAGGTCAACGACGGTCAGCTAATCTGCTA, the PBM binding z-score was found to be 2.
As to CCGACTGGGGCAAAAAGGTTACCATACCATCCGG, the PBM binding z-score was found to be 1.28.
In the case of CTACCAAGGTGCACAAGGTCGTTGATTACTATTC, the PBM binding z-score worked out at 3.17.
In the case of CCTAGCAGGCCAATCTGGGTCAATCAAGGCTTGA, the PBM binding z-score is 0.445.
AGTCGAAGTTCACTAGGTAACGTAAGATTCAGCT yielded a PBM binding z-score of 2.44.
As for CAGCCTAGGTAAGGGCCAGTATAGGAGGAACGTT, the PBM binding z-score is -0.84.
With CCTGCTGGGTCAATGGTCAGCTAAAGCAGCTCGC the figure was 0.85.
